High-throughput results from PubChem BioAssay.
In the library only some 3% were active in any assay of this set; here they are far more common.
ALOX15B inhib: blocks human 15-lipoxygenase 2 activity. O15296. purified 15hLO-2, xylenol orange hydroperoxide absorbance. Potency, µM (top dose mostly 57.1 µM), most hits filed as inhibitors. actives 0.56% (n = 110,000). AID 881; note: nearly all actives have a fitted effect of over 60% in size
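Purified human 15hLO-2 (50 nM final) preincubated with compounds 15 min at room temperature in 25 mM Hepes pH 7.5, 0.01% Triton X-100, then 45 uM arachidonic acid added for 90 min; hydroperoxide detected via ferrous/xylenol orange, 573/405 nm absorbance ratio.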
PNC assembly inh: inhibitors of perinucleolar compartment assembly; PC3M PTB-GFP, PNC prevalence imaging, 16 h; stronger effect = lower value; activity change (PNC), negative = inhibition, % at 10 µM; actives 3.1% (n = 140,000);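 active = readout at or below -70, meaning at least 70% loss of cells showing the perinucleolar compartment, a nuclear body marking cancer cells; inconclusive = readout between -30 and a set limit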
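Compounds are pinned in duplicate onto adhered PC3M cells stably expressing GFP-tagged PTB and incubated 16 h at 37 C. Cells are then fixed, nuclei stained with Hoechst, and PNC-positive cells counted.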
IMPase inh: IMPase inhibition in cells; inhibition (IP1 accumulation), % at 46.1 µM; CHO-M1 cells, IP1 accumulation, HTRF TR-FRET ratio; 120,000 tested, under 10 active; AID 901; active = well fitted curve in the direction sought with a large enough effect in the signal ratio, not every such curve was filed as active; inconclusive = small, poorly fitted or top-dose-only effect, or a change in a side signal; inactive = no such curve, though single readings can be large or run the other way; the % refers to the signal ratio;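 note: cells stimulated with carbachol in lithium chloride buffer; higher means more IMPase inhibition seen as more IP1 and lower FRET ratio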
Target sequence (P97697 whole entry, looked up): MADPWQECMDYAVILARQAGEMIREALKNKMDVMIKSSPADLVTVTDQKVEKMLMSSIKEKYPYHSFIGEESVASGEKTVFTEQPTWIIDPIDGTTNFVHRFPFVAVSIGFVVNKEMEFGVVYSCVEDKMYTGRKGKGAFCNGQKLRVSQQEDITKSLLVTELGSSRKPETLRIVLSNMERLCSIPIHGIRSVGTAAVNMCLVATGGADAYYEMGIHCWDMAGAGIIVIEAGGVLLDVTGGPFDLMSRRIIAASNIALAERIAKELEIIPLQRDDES
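In this qHTS, compounds (final up to 46 uM) act on CHO-M1 cells that are then activated through the M1 receptor with carbachol, in pH 7.4 buffer containing 50 mM LiCl, for 30 min. IP1 accumulation is quantified by the IP-One immunoassay.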
12-hLO inh: 12-hLO (ALOX12) enzyme inhibition. P18054. Potency, µM (doses to about 57.1 µM), hits mostly inhibitors. AID 1452. actives 0.12% (n = 150,000). purified 12-hLO, xylenol orange hydroperoxide absorbance; note: nearly all actives have a fitted effect of over 55% in size
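Purified human 12hLO (150 nM final) was preincubated with compounds for 15 min at room temperature in 25 mM Hepes pH 7.0, 0.01% Triton X-100, then reacted with 40 uM arachidonic acid for 30 min. Hydroperoxide was detected with ferrous iron/xylenol orange.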
A number is an active result; n = inactive; u = inconclusive; x = no result given; [ ] = dose if it differs, or a comment. Unless noted, calls come from the whole dose curve; as a rule, active = well fitted curve in the direction sought with a large enough effect; inconclusive = small, poorly fitted or top-dose-only effect, or another doubt; inactive = no such curve, though single readings can be large; an effect the other way counts as inactive or inconclusive.

SMILES	ALOX15B inhib	PNC assembly inh	IMPase inh	12-hLO inh
COc1ccc(Oc2nc3c(C)cccn3c(=O)c2/C=C(\C#N)c2nc3ccccc3[nH]2)cc1	x	x	n	x
CCC(OC(=O)c1cccs1)C(=O)NCc1ccco1 (configuration not stated)	n	-101.1	n	n
CC(C)(C)NC(=O)Cn1c(SCC(=O)N2CCCCCC2)nc2ccccc21	n	-92.3	n	n
O=C(CSc1nnc(-c2ccccc2Cl)n1Cc1ccco1)Nc1ccc2c(c1)OCCO2	n	-96.2	n	n
NC(=O)c1ccccc1NC(=S)NC(=O)CCc1ccccc1	x	-108.4	x	n
Cc1sc2nc(SCC(=O)N3CCCC3)[nH]c(=O)c2c1C	n	-80	n	n
Cc1nn(C(=O)c2cc3sccc3[nH]2)c(C)c1C	n[11.4 µM]	n	n[1.84 µM]	n
CC1CN(C(=O)c2cccs2)CCN1C(=O)c1cccs1 (configuration not stated)	n	n	n	n
O=P(O)(O)O[C@@H]1[C@H](O)[C@H](O)[C@@H](OP(=O)(O)O)[C@H](OP(=O)(O)O)[C@H]1O	n[0.0915 µM]	x	x	n[0.00818 µM]
COCCCn1c(SCC(=O)NCc2ccccc2)nc2ccccc2c1=O	x	-100	n	n
CCC(c1nnc(SCC(=O)Nc2cc(Cl)ccc2C#N)n1C1CCCCC1)N(C)C (configuration not stated)	x	-107	x	n
O=C(NCC(c1ccco1)N1CCCC1)c1ccc(Cl)cc1 (configuration not stated)	n	n	n	n
COC(=O)[C@@H]1[C@@H]2C[C@H]3c4[nH]c5ccccc5c4CCN3C[C@@H]2CC[C@@H]1OS(=O)(=O)O	n[11.4 µM]	x	x	n[11.4 µM]
Cn1nc(CC(=O)NC2CCCCCCCCCCC2)c2ccccc2c1=O	u	n	n	n
C=CCn1c(=S)[nH]c2nc3c(cc2c1=O)CCCC3	n	n	n	n
c1ccc(-c2cccc(N3CC[C@@]4(CCCNC4)C3)c2)cc1	n	x	x	n
Cc1ccc(C(=O)CSC2=C(C#N)C(c3ccco3)C3=C(CCCC3=O)N2)cc1 (configuration not stated)	n	n	n	n
Nc1nn(-c2ccccc2)c(N)c1N=Nc1ccccc1F	x	u	x	n
O=C(COC(=O)c1cc(-c2ccco2)nc2ccccc12)NCc1ccc2c(c1)OCO2	x	-100.0	n	n
O=c1cc(-c2ccccc2)nc2nc(SCc3ccccc3)[nH]n12	n	u	n	n
CCc1ccccc1NC(=O)c1nnn(CC(=O)Nc2ccccc2C)c1N	n	-102.2	n	n
COc1ccc(C(=O)N2CCC3(CCCN(c4cccc(-c5ccccc5)c4)C3)CC2)cc1	n	x	x	n
O=C(O)[C@H]1C[C@H](C(=O)O)N1	n	x	n	n
Cc1cc(C)nc(NC(=O)c2ccc(C)c([N+](=O)[O-])c2)n1	n	u	n	n
COc1ccc2c(c1)CN([C@H](C)[C@@H]1CC[C@@H]3[C@H]4CC[C@H]5C[C@@H](O)CC[C@@]5(C)[C@H]4CC[C@]31C)CO2	n[11.4 µM]	x	x	n[11.4 µM]
SMILES	ALOX15B inhib	PNC assembly inh	IMPase inh	12-hLO inh
CC(C)NC(=S)N/N=C1\CCCCC1C1CCCCC1 (configuration not stated)	u	n	n	u
Cc1cc(=O)[nH]c(=S)n1-c1ccccc1	n[2.29 µM]	-122.4	n	n
Cc1ccc(S(=O)(=O)N(CC(=O)O)c2ccc(Cl)cc2)cc1	x	x	x	n
Cc1nc(C)c(C(=O)N/N=C/c2c[nH]c3ccccc23)s1	n	-87.0	n	n
CCOC(=O)c1[nH]c(C)c(/C=N/O)c1C	n	-115.1	n	n
O=C(Nc1cccc(-c2nc3cccnc3s2)c1)C1c2ccccc2Oc2ccccc21	x	-118.9	x	n
CCOC(=O)c1ccc2nc(Nc3nc4ccc(F)cc4s3)sc2c1	x	-107	x	n
Cc1ccc(C(=O)CSc2ncnc3sc4c(c23)CCC(C)C4)cc1 (configuration not stated)	x	-119	n	n
CCC1SC(N)=NC1=O (configuration not stated)	n	-90	n	n
COc1ccc(C2NC(C(=O)O)Cc3c2[nH]c2ccccc32)cc1OC (configuration not stated)	n	-97.7	n	u
COCCn1c(SCC(=O)N2CCCCC2)nc2cccnc21	n	-82.9	n	n
CCc1ccc(C(=O)CN2C(=O)NC(C)(CCc3ccccc3)C2=O)cc1 (configuration not stated)	x	u	n	n
CCOC(=O)C1=C(Cc2ccc(OC)cc2)C(=O)c2ccccc2C1=O	13µM	n	n	n
COCCCn1c(CCC(=O)O)ccc1-c1cccs1	n	n	n	n
COc1ccc(-n2nnc3c(SCC(=O)Nc4ccc5c(c4)OCCO5)ncnc32)cc1	u	-83.4	n	n
CCNC(=O)CON=C1c2ccccc2-c2ccccc21	x	n	x	n
O=C(C1CCCN(S(=O)(=O)c2cnc[nH]2)C1)N1CC(=O)N(CCc2ccccc2)C(=O)C1 (configuration not stated)	x	-119	n	n
O=C(O)CCc1nc2ccccc2[nH]1	n[11.4 µM]	x	x	n[11.4 µM]
Oc1ccc(/C=N/n2c(-c3ccco3)csc2=Nc2cccnc2)c(O)c1	x	n	x	n
CSc1nnc(CNC(=O)C23CC4CC(CC(C4)C2)C3)n1Cc1ccccc1	x	-115.1	n	n
CC(=O)c1c[nH]c2ccc(C)cc2c1=O	n	-87	n	n
NS(=O)(=O)c1ccc(CCN2C(=O)/C(=C\c3ccc(Cl)cc3)SC2=S)cc1	x	-84	x	n
O=S(=O)(c1ccc(N2CCOCC2)cc1)N1CCOCC1	n	n	n	n
COc1cc2c(cc1OC)CN(CC(=O)Nc1ccc(C)cc1)CC2	n	-89.5	n	n
COc1ccc(/C=C(\C#N)C(=O)NCc2cccs2)cc1OC	x	n	x	n
SMILES	ALOX15B inhib	PNC assembly inh	IMPase inh	12-hLO inh
Cc1ccc(-c2nc(NC(=O)CSc3ncnc4sc5c(c34)CCC(C)C5)ns2)cc1 (configuration not stated)	x	x	n	x
CC(C)N=c1scc(-c2ccco2)n1/N=C/c1ccc(O)c(O)c1	13µM	n	n	u
CCCn1nnc(NC(=O)c2ccc(Br)cc2)n1	n	u	n	n
Cc1ccc(C)n1N1C(=O)/C(=C\c2ccc(Cl)cc2)SC1=S	u	n	n	n
COC(=O)N/N=C/c1c[nH]c2ccccc12	x	n	x	n
Cc1c(C(=O)NN2CCOCC2)nn(-c2ccc(Cl)cc2Cl)c1-c1ccc(I)cc1	n	x	n	n
CN(C)C(=O)N1CCCC(C(=O)NCc2ccccc2)C1 (configuration not stated)	n	-91	n	n
CCn1c(Cc2cccc3ccccc23)nnc1SCC(=O)Nc1nccs1	x	-100	n	n
O=C(CCC(NC(=O)OCc1ccccc1)C(=O)OCc1ccccc1)NCC(=O)OCc1ccccc1 (configuration not stated)	x	n	n	n
Cc1ccccc1-n1c(SCC(=O)N2CCN(c3ccccc3)CC2)nnc1-c1ccncc1	n	n	n	n
Cc1ccc(OCCOCCN(C)C)c(Cl)c1	x	-95.9	x	n
